The source of these data is PubChem BioAssay.

Structures are written as SMILES. Results filed as inconclusive are left out. Calls of active or inactive are those of the source.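 How the source made its calls, unless noted: active means Her2 level under about 52% in both replicate screens, with viability over 70% of control (limit read from the data); inconclusive means Her2 under the limit in one screen only, or viability under 70%; inactive means Her2 level above the set limit.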

Assay [1] in a line: Her2 expression decrease, cell viability multiplex – SKBR3 breast tumor cells, AlphaScreen, ATP viability, primary screen (AID 461).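 On Her2 level: lower value means less Her2 protein in the cells.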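 On viability: percent of carrier control wells set as 100% viability.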 As to conditions: SKBR3 Her2 protein level, 18-24 h, measured here: SKBR3 viability, ATP luminescence, at 10 µM.
The target in assay [2] is Receptor tyrosine-protein kinase erbB-2 (Homo sapiens) (UniProt P04626). The description is as above. Particulars: 18-24 h, at 10 µM, stronger effect = lower value.
Assay [3] can be described thus: reduced viability of SK-BR-3 breast cancer cells – cell-based, 24 h, human, pilot screen (AID 572;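 active means viability at or below 10% of carrier control in both of two separate runs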;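 further: compound exposure lasted between 18 and 24 h rather than exactly 24 h; 100% = carrier-treated control wells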). Particulars: SK-BR-3 viability, CellTiter-Glo luminescence, at 10 µM, stronger effect = lower value.
A short description of assay [4]: HUVEC growth inhibition – cell-based, human, primary screen (AID 575;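 active means viability at or below 30% in both replicate assays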;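 further: 100% = median of untreated cell wells with 0.1% DMSO on each plate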). Particulars: HUVEC proliferation, CellTiter-Glo luminescence, 72 h; at 10 µM; stronger effect = lower value.
Assay [5] is described as follows: H69AR cell proliferation blockers – human, duplicate replicates, primary screen (AID 580;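 active means viability at or under a set limit in both replicates, limit being median viability minus 3 SD, cut at about 48% in these data, passing the limit was not always enough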;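 further: 100% = mean luminescence of untreated wells and 0% = no signal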). Particulars: H69AR lung tumor cells viability, ATP luminescence, 72 h; at 10 µM; stronger effect = lower value.
The nature of assay [6]: MRP1 drug-resistance reversers in H69AR cells – cell-based, doxorubicin co-treatment, pilot screen (AID 601;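 active means viability loss from added drug above about 55%, and viability with drug at most 40%, in both replicates, limit read from the data, passing the limit was not always enough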). As to conditions: CellTiter-Glo, 72 h, at 10 µM; for differential viability (reversal): stronger effect = higher value.
A short description of assay [7]: yeast transport mutant growth inhibition pilot in 384-well plates, post-Golgi transport modulator project (AID 636; in the data active means inhibition above about 31%). As to conditions: absorbance 615 nm, about 18 h, stronger effect = higher value.
The nature of assay [8]: growth suppression of yeast trafficking mutant, preliminary HTS, modulators of trafficking downstream of Golgi apparatus project, 1536-format plate, OD 615 nm (AID 637; in the data active means inhibition above about 30%). As to conditions: yeast transport mutant growth, absorbance 615 nm, 18 h; stronger effect = higher value.
Assay [9] is described as follows: S. cerevisiae growth inhibition in permissive medium (OD615), pilot counter-assay for S. cerevisiae lifespan shortening project, permissive growth control (AID 705;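 active means growth inhibition above 25% in both replicates, a cutoff set 3 SD above the mean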). Particulars: OD615, 24 h, at 10 µM, stronger effect = higher value.
The nature of assay [10]: S. cerevisiae growth inhibition in restrictive medium, OD615, pilot screen, restrictive growth control, yeast lifespan reduction project (AID 706;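 active means growth inhibition above a set limit, 3 SD over mean compound inhibition, in both replicates, cut at about 43% in these data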;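 further: modified DeaD lifespan yeast strain shifted to restrictive glucose medium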). Particulars: OD615, 48 h, at 10 µM, stronger effect = higher value.
Assay [11] can be described thus: doxorubicin toxicity protection in MRP-1 cells – H69AR cells, CellTiter-Glo, duplicate, MRP-1 activator project, pilot screen (AID 807;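 active means viability increase at or above a cutoff of the median across tested compounds plus 3 SD, cut at about 8.5% in these data, passing the limit was not always enough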;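 further: compound pretreatment 18-22 h then 72 h combined with doxorubicin; 0% = doxorubicin alone and 100% = vehicle without doxorubicin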). As to conditions: H69AR viability with doxorubicin, CellTiter-Glo luminescence; at 10 µM; stronger effect = higher value.
The nature of assay [12]: viability of HCT116 without oncogenic beta-catenin – human colon tumor cells, pilot screen (AID 823;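 active means cell viability at or below a set limit in both duplicate runs, the limit being the all-compound median minus 4 SD, cut at about 23% in these data, passing the limit was not always enough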;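 further: 0% = wells killed by 20 µM Hyamine and 100% = untreated DMSO cell wells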). Particulars: HCT116 beta-catenin knockout viability, CellTiter-Glo, 60 h; at 10 µM; stronger effect = lower value.
A short description of assay [13]: viability of PTEN-null HCT116 cells – cell-based, HCT116 clonal line, CellTiter-Glo, pilot screen (AID 824;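 active means viability at or below 27.92% in each of two runs, the all-compound median minus 4 SD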;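 further: 0% = 20 µM Hyamine control and 100% = vehicle cell control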). As to conditions: HCT116 PTEN-deleted viability, 60 h, at 10 µM, stronger effect = lower value.
Assay [14] is described as follows: RAM pathway blockade in budding yeast – dse1pr::URA3 reporter, 5-FOA selection, pilot screen (AID 869;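 active means inhibition over a set limit, the all-compound mean plus 3 SD, in both replicate runs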;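 further: 0% = DMSO wells with no growth and 100% = 10 µM 1-NA-PP1 with full growth; RAM network block rescues cells from 5-FOA so hits raise OD615 growth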). As to conditions: S. cerevisiae dse1pr::URA3 5-FOA growth, OD615, 2 d; at 10 µM; stronger effect = higher value; strain carries analog-sensitive mutant Cbk1 kinase.
A short description of assay [15]: RAM signaling pathway blockade in yeast – S. cerevisiae, Pdr1DBD-CYC8 efflux-inhibited sensitized strain, primary screen (AID 1298;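 active means RAM network inhibition above 8.4% in each of two replicates, 3 SD over the compound average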;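 further: 0% = DMSO untreated cells without growth and 100% = 10 µM 1-NA-PP1 full growth; higher means more yeast growth rescued from 5-FOA killing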). Particulars: S. cerevisiae cbk1-as DSE1-URA3 strain, 5-FOA growth OD615, 2 d; at 50 µM; stronger effect = higher value.
[16] abbreviates: H69AR cells + 2 uM doxorubicin, measured here: viability with 2 uM doxorubicin, stronger effect = lower value.
Setting [17] is: H69AR cells, compound alone cytotoxicity.

Sequence of Receptor tyrosine-protein kinase erbB-2 (Homo sapiens) (P04626 whole entry, looked up): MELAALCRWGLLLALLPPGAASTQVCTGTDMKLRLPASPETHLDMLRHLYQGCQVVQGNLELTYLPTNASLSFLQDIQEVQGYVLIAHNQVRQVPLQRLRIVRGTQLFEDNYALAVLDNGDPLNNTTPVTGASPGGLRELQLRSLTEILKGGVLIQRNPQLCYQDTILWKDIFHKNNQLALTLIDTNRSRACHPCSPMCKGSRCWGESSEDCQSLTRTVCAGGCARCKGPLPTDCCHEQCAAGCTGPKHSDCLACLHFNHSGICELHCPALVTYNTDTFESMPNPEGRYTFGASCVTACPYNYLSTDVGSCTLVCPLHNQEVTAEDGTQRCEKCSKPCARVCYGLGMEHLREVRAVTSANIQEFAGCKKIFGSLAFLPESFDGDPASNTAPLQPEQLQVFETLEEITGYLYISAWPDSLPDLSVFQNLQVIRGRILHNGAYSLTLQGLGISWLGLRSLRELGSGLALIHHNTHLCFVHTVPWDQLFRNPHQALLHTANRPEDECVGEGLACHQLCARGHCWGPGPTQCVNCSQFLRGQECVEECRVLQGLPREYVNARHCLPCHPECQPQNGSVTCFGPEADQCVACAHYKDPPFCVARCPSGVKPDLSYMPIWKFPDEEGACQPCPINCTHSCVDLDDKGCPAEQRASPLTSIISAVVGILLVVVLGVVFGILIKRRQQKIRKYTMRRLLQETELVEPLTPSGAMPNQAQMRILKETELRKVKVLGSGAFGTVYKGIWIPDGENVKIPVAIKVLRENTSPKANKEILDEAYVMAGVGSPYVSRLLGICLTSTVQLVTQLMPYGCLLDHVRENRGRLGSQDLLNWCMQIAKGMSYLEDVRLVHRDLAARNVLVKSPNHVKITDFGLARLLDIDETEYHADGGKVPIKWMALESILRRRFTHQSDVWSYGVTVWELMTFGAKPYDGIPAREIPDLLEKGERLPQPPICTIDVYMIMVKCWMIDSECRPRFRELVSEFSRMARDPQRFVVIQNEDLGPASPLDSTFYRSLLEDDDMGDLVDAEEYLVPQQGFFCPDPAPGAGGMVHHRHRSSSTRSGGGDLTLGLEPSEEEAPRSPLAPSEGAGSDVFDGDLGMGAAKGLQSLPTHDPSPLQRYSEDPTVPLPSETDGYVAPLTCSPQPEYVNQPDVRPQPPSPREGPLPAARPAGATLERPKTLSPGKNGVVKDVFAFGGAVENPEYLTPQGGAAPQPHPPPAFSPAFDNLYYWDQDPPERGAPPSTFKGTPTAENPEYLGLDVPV

Regarding `COc1ccc(C2CC(c3ccc(Cl)cc3Cl)n3nc(N)nc3N2)cc1` (stereo not given), the viability in [1] was 95%; in [3] it was 95% (inactive); in assay [4], 79.8% (inactive); in [5] it was 90.4% (inactive); in [6] (setting [16]), 91.1%; in [6] (setting [17]), 90.4%. For the same molecule, the viability in [12] was 90.9% (inactive); in assay [13] it was 91.3% (inactive). In [2], the Her2 level was 93.5% (inactive). The differential viability (reversal) in [6] (H69AR cells + 2 uM doxorubicin) is -0.635% (inactive). Further, the figures for the inhibition in assay [7], in [8] and in assay [14] were 0.64% (inactive), 3.67% (inactive) and 1.59% (inactive), respectively. Further, the growth inhibition in [9] is 7.35% (inactive); in assay [10] it was 25.7% (inactive). The viability increase in assay [11] is 3.63% (inactive). In addition, the RAM network inhibition in assay [15] was 4.26% (inactive).

As for `COc1cc2c(cc1OC)-c1nnc(-c3cccs3)n1C(C)(C)C2`, the viability in assay [1] is 64.5%; in assay [3], 64.5% (inactive); in assay [4] it was 114% (inactive); in assay [5], 102% (inactive); in assay [6] (setting [16]) it was 99.1%; in assay [6] (setting [17]), 102%. Also, the results for the viability in assay [12] and in [13] were 90.4% (inactive) and 80.6% (inactive), respectively. Also, the Her2 level in [2] is 95.5% (inactive). In addition, the differential viability (reversal) in assay [6] (H69AR cells + 2 uM doxorubicin) is 2.48% (inactive). For the same molecule, the inhibition in [7] was 0.13% (inactive); in assay [8] it was -4.17% (inactive); in assay [14], 0.115% (inactive). Besides, the growth inhibition in assay [9] was -11.8% (inactive); in assay [10] it was -8.72% (inactive). Also, the viability increase in assay [11] is -2.78% (inactive). In addition, in assay [15], the RAM network inhibition was 0.94% (inactive).

Consider `CCOC(=O)C(CC)Sc1ncnc2nc[nH]c12` (stereo not given), for which the viability in assay [1] was 104%; in [3] it was 104% (inactive); in assay [4] it was 103% (inactive); in assay [5], 101% (inactive); in assay [6] (setting [16]), 88.2%; in assay [6] (setting [17]), 101%. Besides, the viability in assay [12] is 97.5% (inactive); in assay [13] it was 91.9% (inactive). In addition, the Her2 level in assay [2] is 106% (inactive). For the same molecule, in assay [6] (H69AR cells + 2 uM doxorubicin), the differential viability (reversal) is 13% (inactive). Besides, the inhibition in assay [7] is 0.13% (inactive); in assay [8] it was -7.27% (inactive); in [14] it was 1.79% (inactive). In addition, the growth inhibition in [9] was -11% (inactive); in assay [10], -11.7% (inactive). For the same molecule, the viability increase in assay [11] was -1.92% (inactive). Further, the RAM network inhibition in assay [15] is 2.41% (inactive).

For `CCCN(CCC)C(=O)c1c(C)[nH]c(C(=O)OCC)c1C`, the viability in [1] was 98%; in assay [3] it was 98% (inactive); in [4] it was 106% (inactive); in assay [5], 81.4% (inactive); in assay [6] (setting [16]), 93.8%; in [6] (setting [17]) it was 81.4%. The results for the viability in assay [12] and in assay [13] were 92.9% (inactive) and 86.7% (inactive), respectively. The Her2 level in assay [2] is 110% (inactive). The differential viability (reversal) in assay [6] (H69AR cells + 2 uM doxorubicin) is -12.4% (inactive). The values for the inhibition in [7], in assay [8] and in assay [14] were -0.38% (inactive), -2.33% (inactive) and 2.12% (inactive), respectively. Besides, the growth inhibition in assay [9] is 4.14% (inactive); in assay [10], -3.27% (inactive). Moreover, in assay [11], the viability increase was -3.62% (inactive). Moreover, the RAM network inhibition in assay [15] is 1.44% (inactive).

`CCn1cc(C(=O)NCCC2=CCCCC2)c(=O)c2cc(S(=O)(=O)N(C)C)ccc21`: the viability in assay [1] was 82.5%; in assay [3] it was 82.5% (inactive); in [4], 70.4% (inactive); in assay [5], 71.7% (inactive); in [6] (setting [16]) it was 62.1%; in assay [6] (setting [17]) it was 71.7%. Further, the values for the viability in [12] and in assay [13] were 86.4% (inactive) and 72.6% (inactive), respectively. The Her2 level in [2] is 98.5% (inactive). In addition, in [6] (H69AR cells + 2 uM doxorubicin), the differential viability (reversal) was 9.64% (inactive). The inhibition in assay [7] was -4.67% (inactive); in [8] it was -3.61% (inactive); in assay [14], 1.37% (inactive). For the same molecule, the figures for the growth inhibition in [9] and in assay [10] were -14.2% (inactive) and -29.6% (inactive), respectively. Moreover, the viability increase in [11] is -4.4% (inactive). For the same molecule, the RAM network inhibition in assay [15] is 1.83% (inactive).
